A number with no mark means an inactive call. Where a call stands in place of a potency, no number is given. For part of these data: Potency and affinity values are given separately. Calls of active or inactive are those of the source. Unless noted, the rule behind the calls is not given here.
What was measured:
[1] = antimalarial activity against Dd2 strain (AID 2302;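 active = growth inhibition above 50% at the single 2 µM test dose, taken to imply half-maximal potency below 2 µM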); settings: P. falciparum Dd2 in RBCs, LDH growth readout, 72 h; at 2 µM; hits give high values
[2] = human hepatoma cell viability loss – ATP luminescence, cytotoxicity control for P. falciparum antimalarial project, primary screen (AID 2303;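 active = inhibition above 50%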); settings: HepG2 viability, 24-48 h, at 10 µM, hits give high values
[3] = target: L-lactate dehydrogenase (Plasmodium falciparum (isolate CDC / Honduras)) (UniProt Q27743); assay: PfLDH activity inhibition – cell lysate, 3D7 strain, counter-screen for P. falciparum growth inhibition project (AID 2304); settings: P. falciparum 3D7 crude extract, LDH APAD/NBT absorbance; at 2 µM; hits give high values
L-lactate dehydrogenase (Plasmodium falciparum (isolate CDC / Honduras)), sequence (Q27743 whole entry, looked up): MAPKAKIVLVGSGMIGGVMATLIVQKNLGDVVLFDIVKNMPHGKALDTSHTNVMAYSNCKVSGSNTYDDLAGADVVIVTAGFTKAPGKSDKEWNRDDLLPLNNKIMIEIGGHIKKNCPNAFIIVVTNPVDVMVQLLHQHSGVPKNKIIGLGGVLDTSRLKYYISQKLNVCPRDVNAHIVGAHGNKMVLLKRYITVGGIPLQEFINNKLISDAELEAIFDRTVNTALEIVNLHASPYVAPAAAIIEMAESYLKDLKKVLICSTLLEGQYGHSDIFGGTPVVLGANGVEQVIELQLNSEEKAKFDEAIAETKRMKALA

[4] = inhibition of 3D7 malaria parasite growth – strain 3D7 (AID 2306); settings: P. falciparum 3D7 erythrocytic growth, LDH absorbance, 72 h; at 2 µM; hits give high values
[5] = target: Calcium-dependent protein kinase 1 (Plasmodium falciparum (isolate 3D7)) (UniProt P62344); assay: PfCDPK1 kinase inhibitors, biochemical, TCAMS library (AID 1159585; cut-off not given, nearly all actives have IC50 up to about 0.98 µM;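 note: inhibitors leave more ATP so luminescence rises with inhibition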); settings: recombinant PfCDPK1, Kinase-Glo ATP depletion luminescence
Calcium-dependent protein kinase 1 (Plasmodium falciparum (isolate 3D7)), sequence (P62344 whole entry, looked up): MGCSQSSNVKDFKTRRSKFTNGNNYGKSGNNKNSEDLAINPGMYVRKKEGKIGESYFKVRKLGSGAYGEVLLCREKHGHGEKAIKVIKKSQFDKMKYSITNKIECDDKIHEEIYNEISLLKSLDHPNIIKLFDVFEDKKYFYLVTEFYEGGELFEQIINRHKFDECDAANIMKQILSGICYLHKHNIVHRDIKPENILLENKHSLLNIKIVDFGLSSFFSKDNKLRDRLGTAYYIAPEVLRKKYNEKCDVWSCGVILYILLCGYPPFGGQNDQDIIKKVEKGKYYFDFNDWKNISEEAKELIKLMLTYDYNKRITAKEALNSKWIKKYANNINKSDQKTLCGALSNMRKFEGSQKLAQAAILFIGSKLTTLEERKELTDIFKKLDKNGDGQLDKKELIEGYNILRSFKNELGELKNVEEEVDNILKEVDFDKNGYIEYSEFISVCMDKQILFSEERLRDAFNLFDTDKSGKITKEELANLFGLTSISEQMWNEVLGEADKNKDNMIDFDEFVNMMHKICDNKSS

[6] = target: Plasmodium falciparum protein kinase 6 (PK6, PF3D7_1337100) (UniProt Q8IDW1); assay: PfPK6 kinase inhibitors, biochemical, TCAMS library (AID 1159586); settings: recombinant PfPK6, Kinase-Glo ATP depletion luminescence
Plasmodium falciparum protein kinase 6 (PK6, PF3D7_1337100), sequence (Q8IDW1 1-305): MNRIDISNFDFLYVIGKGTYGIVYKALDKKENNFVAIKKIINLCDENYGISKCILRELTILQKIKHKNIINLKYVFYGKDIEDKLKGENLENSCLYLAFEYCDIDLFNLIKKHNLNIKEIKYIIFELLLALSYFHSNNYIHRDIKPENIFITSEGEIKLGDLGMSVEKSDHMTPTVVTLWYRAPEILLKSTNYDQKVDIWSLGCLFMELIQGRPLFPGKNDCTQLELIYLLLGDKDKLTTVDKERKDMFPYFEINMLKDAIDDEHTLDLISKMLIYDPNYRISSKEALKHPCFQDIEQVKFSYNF

[7] = target: Protein kinase 7 (PK7), Plasmodium falciparum 3D7 (PF3D7_0213400) (UniProt Q7YTF7); assay: inhibition of Plasmodium PK7 catalytic activity – biochemical, TCAMS antimalarial set, Kinase-Glo luminescence (AID 1159587); settings: recombinant PfPK7, Kinase-Glo ATP depletion luminescence
Protein kinase 7 (PK7), Plasmodium falciparum 3D7 (PF3D7_0213400), sequence (Q7YTF7 1-343): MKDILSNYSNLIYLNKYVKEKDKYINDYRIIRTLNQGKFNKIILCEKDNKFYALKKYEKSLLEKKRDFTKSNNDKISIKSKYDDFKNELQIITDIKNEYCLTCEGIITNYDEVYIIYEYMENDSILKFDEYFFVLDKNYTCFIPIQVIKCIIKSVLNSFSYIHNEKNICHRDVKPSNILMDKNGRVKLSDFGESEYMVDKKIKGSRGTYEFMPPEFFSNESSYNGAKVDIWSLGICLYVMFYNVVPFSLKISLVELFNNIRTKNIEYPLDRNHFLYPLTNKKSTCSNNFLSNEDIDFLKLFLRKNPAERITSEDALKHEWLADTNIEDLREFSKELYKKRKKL

[8] = target: Calcium-dependent protein kinase 4 (Plasmodium falciparum (isolate 3D7)) (UniProt Q8IBS5); assay: PfCDPK4 kinase inhibitors, biochemical, TCAMS library (AID 1159588; cut-off not given, nearly all actives have IC50 up to about 0.91 µM); settings: recombinant PfCDPK4, Kinase-Glo ATP depletion luminescence
Calcium-dependent protein kinase 4 (Plasmodium falciparum (isolate 3D7)), sequence (Q8IBS5 whole entry, looked up): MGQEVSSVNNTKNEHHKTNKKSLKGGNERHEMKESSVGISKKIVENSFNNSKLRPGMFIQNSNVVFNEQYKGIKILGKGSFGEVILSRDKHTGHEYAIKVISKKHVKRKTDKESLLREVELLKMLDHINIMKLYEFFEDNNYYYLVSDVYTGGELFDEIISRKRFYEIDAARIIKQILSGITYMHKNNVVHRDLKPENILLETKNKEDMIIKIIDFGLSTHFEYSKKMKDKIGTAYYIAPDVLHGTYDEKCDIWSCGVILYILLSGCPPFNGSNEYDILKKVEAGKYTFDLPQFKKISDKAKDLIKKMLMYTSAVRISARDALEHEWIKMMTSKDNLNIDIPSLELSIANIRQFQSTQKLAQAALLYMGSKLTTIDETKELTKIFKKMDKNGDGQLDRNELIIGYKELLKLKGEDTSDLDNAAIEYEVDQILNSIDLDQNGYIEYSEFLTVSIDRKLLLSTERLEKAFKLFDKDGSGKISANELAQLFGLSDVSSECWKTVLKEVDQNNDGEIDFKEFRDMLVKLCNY

| SMILES | growth inhibition [1] | inhibition [2] | inhibition [3] | growth inhibition [4] | outcome [5] | outcome [6] | outcome [7] | outcome [8] |
| --- | --- | --- | --- | --- | --- | --- | --- | --- |
| COc1ccc(NC(=O)[C@H](Cc2ccccc2)Nc2cc(C)nc(NCCN3CCCC3)n2)cc1 | 3% | 15% | -2% | 97% (active) | inactive | inactive | inactive | inactive |
| Cn1cc(-c2ccccc2C(=O)O)c(=O)c2cc(Cl)ccc21 | -4% | 16% | -1% | 89% (active) | inactive | inactive | inactive | inactive |
| CCN(CCCN1CCCCC1)c1cc(C)nc(Nc2cc(Cl)cc(Cl)c2)n1 | 99% (active) | 34% | -3% | 100% (active) | inactive | inactive | inactive | inactive |
| COc1ccc(CCNC(=O)c2ccc(-n3cc(NC(=O)c4cccnc4)cn3)cc2)cc1OC | 89% (active) | 17% | 3% | 90% (active) | inactive | inactive | inactive | inactive |
| CC1(C)N=C(N)N=C(N)N1CCc1ccccc1 | -1% | 50% (active) | -4% | 93% (active) | inactive | inactive | inactive | inactive |
| Cc1cccc2[nH]c(-c3ccc(-c4ccc(NC(=O)Nc5ccc(F)c(F)c5F)cc4)s3)nc12 | 99% (active) | 58% (active) | 2% | 100% (active) | inactive | inactive | inactive | inactive |
| CCCOc1cc(NC(=O)Nc2ccnc3ccccc23)cc(OCCC)c1 | 98% (active) | 6% | -1% | 102% (active) | inactive | inactive | inactive | inactive |
| OC(CNc1ccnc(Nc2ccc(Cl)cc2)n1)c1cccc(C(F)(F)F)c1 (stereo not drawn) | 84% (active) | 9% | 4% | 101% (active) | inactive | inactive | inactive | inactive |
| CCOC(=O)CCCCOc1c(OC)cc(Cc2cnc(N)nc2N)cc1OC | 0% | -8% | 5% | 95% (active) | inactive | inactive | inactive | inactive |
| CCOc1cc(C(=O)Nc2cccnc2)cc(Br)c1OCCC(C)C | 51% (active) | 4% | 1% | 88% (active) | inactive | inactive | inactive | inactive |
| CC(=O)Nc1cccc(C(=O)Nc2cccc(-c3ccc(-c4nc5ccc(C(F)(F)F)cc5[nH]4)s3)c2)c1 | 46% | 80% (active) | -3% | 98% (active) | inactive | inactive | inactive | inactive |
| C[C@H](CNc1ccnc(Nc2ccc3[nH]c(=O)[nH]c3c2)n1)c1ccccc1 | -5% | 61% (active) | -2% | 100% (active) | inactive | inactive | inactive | inactive |
| O=C(Nc1cccc(-c2ccc(-c3nc4ccc(C(F)(F)F)cc4[nH]3)s2)c1)c1ccncc1 | 46% | 79% (active) | -13% | 99% (active) | inactive | inactive | inactive | inactive |
| O=C(Nc1ccccc1F)NC1CCN(c2ccnc(Nc3ccc(F)cc3)n2)C1 (stereo not drawn) | 74% (active) | 0% | -7% | 95% (active) | inactive | inactive | inactive | inactive |
| CN1CCN(CCCN(Cc2cccc(-c3cccc(CNCc4ccc5c(c4)OCO5)c3)c2)C(=O)CCC2CCCC2)CC1 | 80% (active) | 85% (active) | 1% | 98% (active) | inactive | inactive | inactive | inactive |
| C[C@@H]1CN(c2ccnc3ccc(Sc4ccc(Oc5ccccc5)cc4)cc23)C[C@H](C)N1 | 99% (active) | 33% | 7% | 100% (active) | inactive | inactive | inactive | inactive |
| Fc1ccc(-c2cc3ncnc(N4CCN(CCN5CCCC5)CC4)c3s2)cc1 | 40% | 25% | -1% | 98% (active) | inactive | inactive | inactive | inactive |
| CCN(CC)C(=S)N=Nc1c(O)[nH]c2c(C)cccc12 | 69% (active) | 28% | 3% | 94% (active) | inactive | inactive | inactive | inactive |
| Cc1cccc2[nH]c(-c3ccc(-c4ccc(NC(=O)Nc5ccc(F)c(F)c5F)cc4)cc3)nc12 | 97% (active) | 51% (active) | -1% | 100% (active) | inactive | inactive | inactive | inactive |
| O=C(Nc1cc(F)cc(-c2cccnc2)c1)c1ccc2c(=O)n(Cc3ccccc3)cnc2c1 | 11% | 7% | 2% | 98% (active) | inactive | inactive | inactive | inactive |
| Cc1cc(CN2CCC(N3CC(c4ccccc4)(c4ccccc4)OC3=O)C2)ccc1O (stereo not drawn) | 68% (active) | -3% | 1% | 96% (active) | inactive | inactive | inactive | inactive |

Reference: PubChem BioAssay
